Drawing on PubChem BioAssay AID2284421 (EPA ToxCast), this text covers outcome and AC50 for 16 compounds.

Calls of active or inactive are those of the source. How the source made its calls: active means hit-call score of the fitted dose curve at least 0.9, where 1 is the maximum; inactive means score below 0.9.

The test system of this assay is Brachyury (BRA) Protein Expression, Deisenroth Lab, TBXT (gene 6862). Description: CCTE_Deisenroth_DEVTOX-GLR_Meso_BRA: CCTE's DevTox GLR-Meso Assay Evaluation of Brachyury (BRA) Protein Expression, Deisenroth Lab. The protocol:
CCTE_Deisenroth_DEVTOX-GLR_Meso assay is a cell-based, multiplex-readout assay that uses RUES2-GLR, a human pluripotent cell line, with measurements taken at 48 hours after chemical dosing in a 384-well microplateCCTE_Deisenroth_DEVTOX-GLR_Meso_BRA is 1 of 4 assay components calculated from the CCTE_Deisenroth_DEVTOX-GLR_Meso assay and it measures an the percentage of cells in an mesoderm state. Using a type of inducible fluorescent protein reporter, gain-of-signal activity can be used to understand changes in gene expression with fluorescent microscopy. The percentage of BRA+ cells are determined by calculating the number of BRA+ cells divided by the cell count. To generalize the intended target to other relatable targets, this assay component is annotated to the transcription factor intended target family, where the subfamily is T-box protein.Data from the assay component CCTE_Deisenroth_DEVTOX-GLR_Meso_BRA was analyzed as 1 assay endpoint. The endpoint is the percent change in BRA+ cell population relative to the 0.2% DMSO control in the CCTE_Deisenroth_DEVTOX-GLR_Meso assay. Furthermore, this assay endpoint can be referred to as a primary readout, because this assay has produced multiple assay endpoints where this one serves as a measure of mesoderm differentiation.
All assay protocols are aligned to the DevTox GLR-Endo assay workflow. Cells are seeded into 384-well microplates for 24 hours prior to initiating differentiation in defined media for a total duration of 48 hours. A total of two chemical exposures are administered in 24-hour intervals during the 48-hour differentiation period. At the assay termination point, cells are fixed and stained with a fluorescent dye demarcating the nucleus. High-content imaging is used to acquire brightfield and fluorescent channel images across 5 fields per well. Cell identification and mean biomarker fluorescence intensities are calculated with image analysis software to determine the total cell counts for viability assessment and the biomarker expression frequency for each lineage-dependent assay. A typical experimental design tests a 10-point concentration series (1 nM - 200 uM) for 28 compounds in single technical replicate. Assay plate controls include non-differentiated pluripotent cells (baseline control), lineage-specific differentiated cells (differentiation control), and DMSO solvent exposed differentiated cells (solvent control). Experiments typically comprise a minimum of four experimental replicates (n=4).
Take `O=C1NS(=O)(=O)c2ccccc21`: the outcome was inactive.

With `CC(C)(c1ccc(O)cc1)c1ccc(O)cc1`, the call was inactive.

On to `CCN(CC)CCNC(=O)c1c(C)[nH]c(/C=C2\C(=O)Nc3ccc(F)cc32)c1C`, for which the compound was called inactive.

Consider `CCCC(CCC)C(=O)O`, for which the result was inactive.

Consider `CC1(C)S[C@@H]2[C@H](NC(=O)Cc3ccccc3)C(=O)N2[C@H]1C(=O)O`, for which the outcome was inactive.

As for `CC1=C(/C=C/C(C)=C/C=C/C(C)=C/C(=O)O)C(C)(C)CCC1`, the call was inactive.

As to `O=c1[nH]cc(F)c(=O)[nH]1`, the call was inactive.

For the compound `O=C1CCC(N2C(=O)c3ccccc3C2=O)C(=O)N1` (stereo unspecified), the outcome was inactive.

On to `CS(=O)(=O)OCCCCOS(C)(=O)=O`, for which the compound was classed as inactive.

Regarding `CN(Cc1cnc2nc(N)nc(N)c2n1)c1ccc(C(=O)N[C@@H](CCC(=O)O)C(=O)O)cc1`, the compound was classed as inactive.

Consider `CC1=C(/C=C/C(C)=C/C=C/C(C)=C\C(=O)O)C(C)(C)CCC1`, for which the compound was classed as inactive.

For `CC/C(=C(/CC)c1ccc(O)cc1)c1ccc(O)cc1`, the AC50 is 19.8 µM (active).

In the case of `CC(=O)Nc1ccc(O)cc1`, the call was inactive.

For `Nc1cccc2c1C(=O)N(C1CCC(=O)NC1=O)C2=O` (stereo unspecified), the result was inactive.

`Nc1nc2ncc(CNc3ccc(C(=O)N[C@@H](CCC(=O)O)C(=O)O)cc3)nc2c(=O)[nH]1`: the result was inactive.

On to `O=C1NC(=O)C(c2ccccc2)(c2ccccc2)N1`, for which the compound was classed as inactive.

The AC50 is the concentration giving half of the maximal activity seen.
